Measured values: PubChem BioAssay (NCI)
Compounds without any hit were thinned out: in the full panel of roughly 83,000, 20% have a hit.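 Cells were grown in 96-well plates and exposed to the test compound at a single concentration for 48 hours; results are reported as percent growth, with values below 10 considered active.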 A number with no mark means an inactive call. The source made the active and inactive calls.

Each molecule was assayed on RPMI-8226 leukemia (assay: NCI-60 one-dose screen, 48 h (100 = growth as untreated, 0 = no growth, -100 = all killed)). Conditions: 10 µM.
Experimental: Growth inhibition of the RPMI-8226 human tumor cell line is measured as a screen for anti-cancer activity. Cells are grown in 96 well plates and exposed to the test compound for 48 hours. Compounds are tested at a single concentration, which is 10^-5 M for most compounds. The reported endpoint is percent growth (GI% or GIPRCNT), where numbers from 0 - 100% represent growth inhibition, and numbers from -100% - 0 represent cell death. For example, a value of 40 represents 60% growth inhibition. A value of 0 means no net growth occurred over the course of the experiment. A value of -40 indicates 40% of cells at the beginning of the experiment died by the end of the experiment. A value of -100 means all cells are dead at the end of the experiment.
NCI-60 Human Tumor Cell Lines Screen was performed using the standard one-dose NCI protocol, which is described in more detail at https://dtp.cancer.gov/discovery_development/nci-60/default.htm.
Compounds with GIPRCNT values below 10 were considered active. Activity score was based on GIPRCNT using the following formula: […]
Score is 0 for GIPRCNT values of 100 or above, 50 for GIPRCNT values of 0, and 100 for GIPRCNT values of -100.
COc1cc(/C=N\Nc2ccccc2)ccc1OC(=O)c1ccccc1 was tested, and the growth was 54.3%. Molecule O=S(=O)(O)c1cc(O)c2c(N=Cc3ccccc3O)c(S(=O)(=O)O)ccc2c1 has a growth of 97.5%. CN(C)c1ccc(S(=O)(=O)O)cc1 showed a growth of 95.6%. Molecule CC(=O)C1CCCCC1 has a growth of 96.4%. In the case of OCc1ccc(-c2ccc(-c3ccc(CO)s3)o2)s1, the growth is reported as -22.5% (active). Molecule CCOC(=O)CCCS(C)(=O)=O has a growth of 124%. [O-][N+](=Nc1cccc(Cl)c1)c1cccc(Cl)c1 showed a growth of 81.9%. CCN(CC)C(=O)/C=C(/C)c1ccccc1 showed a growth of 109%. Work on O=c1[nH]nc(SC2CCCCC2)c(=O)[nH]1 yielded a growth of 102%. With CCOC(=O)C/C(C)=N\O the growth was 104%. C=CCc1cc(C(C)=O)cc(OC)c1O gave a growth of 122%. With COc1ccccc1NC(=O)C1=C(C)NC(C)=C(C(=O)Nc2ccccc2OC)C1c1cccc([N+](=O)[O-])c1 the growth was 51.9%. Molecule O=[N+]([O-])c1cccc(N=Nc2ccc(O)cc2O)c1 has a growth of 29.6%. Work on Cc1nc2c(ccc3ccccc32)s1 yielded a growth of 100%. Work on S=C(Nc1ccccc1)N1CCCCC1 yielded a growth of 110%. Molecule NC(C(=O)O)C(O)c1ccco1 (stereo not given) has a growth of 101%. Molecule O=C(O)CCCCNC(=O)c1ccccc1 has a growth of 103%. With N#Cc1ccc(OC(=O)Nc2ccc(Cl)c(Cl)c2)cc1 the growth was 5.09% (active). Cc1ccc(C(=O)N/N=C/c2ccc3c(c2)OCO3)cc1 showed a growth of 94.3%. CCCC(=O)c1cc(C)ccc1OC gave a growth of 110%. CCOC(=O)c1cc(/C=C/c2ccc(Cl)cc2Cl)on1 was tested, and the growth was 2.84% (active). Work on CC1Cc2ccccc2O1 (stereo not given) yielded a growth of 109%. O=[N+]([O-])c1ccccc1N=Nc1ccc(O)cc1O showed a growth of 109%. In the case of CC1(C)N=C(N)N=C(N)N1c1cccc(Br)c1, the growth is reported as 43.9%. For COc1cc(-c2ccc(NC(=O)NC3CC3)c(OC)c2)ccc1NC(=O)NC1CC1, the growth was 36.2%. For N/N=C(/Cc1ccccc1)NNC(N)=S, the growth was 100%. For O=C1OC(=O)C2C1C1(Cl)C(Cl)=C(Cl)C2(Cl)C2C(=O)OC(=O)C21 (stereo not given), the growth was 96.4%. Work on O=[N+]([O-])c1ccc(O)c(S(=O)(=O)O)c1 yielded a growth of 105%. With O=C(NC1CCCCC1)OCc1c(COC(=O)NC2CCCCC2)c(-c2ccc(Cl)c(Cl)c2)n2c1CCC2 the growth was 40%. For CC(C)=NNc1ccc([N+](=O)[O-])cc1[N+](=O)[O-], the growth was 68.2%. CCNc1nc2c(cnn2C)c(=O)[nH]1 showed a growth of 99.8%. Work on O=C1OC(c2ccc(F)cc2)CC1CN1CCOCC1 (stereo not given) yielded a growth of 75.6%. c1c(-c2cc(C3CC3)[nH]n2)n[nH]c1C1CC1 was tested, and the growth was 105%. With Nc1ccccc1C(=O)Nc1ccc(Cl)cc1Cl the growth was 63.9%. CCOC(=O)c1coc(C(=O)OCC)c1C(=O)OCC showed a growth of 126%. Cn1cnc2nc(Cl)nc(Cl)c21 showed a growth of 23.4%. Nc1ccc(CC(=O)O)c(N)c1 showed a growth of 104%. With CCCCCCCCCCCCCC(=O)Oc1ccc[nH]c1=O the growth was 95.7%. CC(=O)OCCC(C)CCC=C(C)C (stereo not given) was tested, and the growth was 95%. Molecule C=CCNC(=O)c1ccc(OC)cc1 has a growth of 92.4%.
